# A selection: hits, their analogues and other compounds. The true share with any hit is near 14%.
# Pf growth 48h: Primary qHTS for delayed death inhibitors of the malarial parasite plastid, 48 hour incubation. Potency, µM (top dose mostly 28.7 µM), without a hit: top-dose activity change, negative = inhibition, actives largely listed as inhibitors. P. falciparum luciferase growth in erythrocytes, 48 h. AID 504832, 2011. hit rate 5.9% among 310,000; also: potency is read from the fitted curve at half-maximal effect
#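 Parasite viability was followed by luminescence of a genomically integrated firefly luciferase. Cultures held 0.1% parasitemia at 2% hematocrit (final), incubated under 5% CO2 at 37 C.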
# HCV inh: qHTS Assay for Inhibitors of Hepatitis C Virus (HCV). Potency, µM (doses to about 41.8 µM), inactives show at the top dose activity change, negative = inhibition, actives largely listed as inhibitors. Huh7.5.1 HCVcc-Cre infection, luciferase reporter, 44 h. hit rate 3.4% among 340,000; also: potency is read from the fitted curve at half-maximal effect
#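 Compounds are dispensed onto cells plated 4 h earlier at 1,000 per well, with HCVcc-Cre virus (about 0.5 moi) added next. Following 44 h of culture, luminescent signal is measured for 15 sec after 15 min with substrate at room temperature.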
# Lassa entry inh: qHTS for Inhibitors of binding or entry into cells for Lassa Virus | AID 540256, 2011 | Lassa virus pseudotype entry inhibition, cell reporter | Potency, µM (top dose mostly 37.9 µM), inactives show at the highest dose activity change, negative = inhibition, most hits filed as inhibitors | hit rate 1.2% among 300,000; calls by dose curve; tested in HEK293 cells; also: potency is read from the fitted curve at half-maximal effect; nearly all actives have a fitted effect of over 50% in size
# MARV entry inh: qHTS for inhibitors of binding or entry into cells for Marburg Virus | Marburg virus pseudotyped entry inhibition, cell reporter | Potency, µM (titrated, usually from 37.8 µM), without a hit: top-dose activity change, negative = inhibition, hits mostly inhibitors | hit rate 1.8% among 300,000; calls by dose curve; tested in HEK293 cells; also: potency is read from the fitted curve at half-maximal effect
# Pf growth 96h: Primary qHTS for delayed death inhibitors of the malarial parasite plastid, 96 hour incubation. P. falciparum luciferase reporter growth, 96 h. Potency, µM (top dose mostly 28.7 µM), inactives show at the top dose activity change, negative = inhibition, hits mostly inhibitors. hit rate 6.9% among 320,000. AID 504834, 2011; also: potency is read from the fitted curve at half-maximal effect
#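 Luminescence readout: decreased luciferase signal marks inhibited growth of reporter-expressing P. falciparum in infected red cells (2% hematocrit, 0.05% parasitemia final), exposed to compound two generations (96 h, 37 C, 5% CO2).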
# HCMV inh: qHTS Assay for inhibitors of the human cytomegalovirus (HCMV); HFF cells, HCMV-luciferase reporter, 72 h; stronger effect = lower value; activity change, negative = inhibition, % at 57.5 µM; hit rate 4.5% among 410,000; AID 1259415, 2018; in the data active = activity change below about -60%; inconclusive = no clear call, values can overlap the other calls; inactive = above about -39%
#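 Steps: HFFs plated, 16 h 37C; compounds added; HCMV-luciferase added to MOI 1 PFU/cell; 72 h 37C; OneGlo reagent, 5 min room temperature; luminescence read, normalized to controls.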
# An asterisk follows results filed as active; u = inconclusive; x = no result given; [ ] = another dose, or the depositor's remark. Unless noted, calls follow the shape of the dose curve; as a rule, active = well fitted inhibition curve with a large enough effect; inconclusive = small, poorly fitted or top-dose-only effect, or another doubt; inactive = no such curve, though single readings can be large or run the other way. % is scaled to controls: 0 for no effect and ±100 for the full control effect.
SMILES,Pf growth 48h,HCV inh,Lassa entry inh,MARV entry inh,Pf growth 96h,HCMV inh
Cc1ccc(Cl)cc1NC(=O)CC(O)(C(F)(F)F)C(F)(F)F,u,22.4µM*,u,u,24.3%,-102.0*
c1ccc(-n2nnnc2Sc2ncnc3sc4c(c23)CCCC4)cc1,u,3.8%,u,u,1.65µM*,-7.0
O=C(Cc1cccs1)NC1CC(=O)N(c2ccc(F)cc2)C1 (stereo not drawn),x,x,-5.1%[46.1 µM],x,x,-16.6
O=C(/C=C/NNC(=O)c1ccc(Cl)cc1)c1ccccc1,-30.4%,8.91µM*,x,x,-20.3%,-16.2
CN1CCN2c3ccccc3Cc3ccccc3C2C1 (stereo not drawn),u,4.2%[8.37 µM],u,5.62µM*,u,u
O=C(/C=C/c1cccc(Cl)c1)N1CCC(Cc2ccccc2)CC1,32.7%,-4.0%,0.5%,u,-10.3%,-12.0
O=C(NCCc1ccc(Cl)cc1)c1ccc(CSCc2ccccc2Cl)o1,x,x,8.5%[46.1 µM],x,x,0.0
CCS(=O)(=O)c1ncc(Cl)c(C(=O)NCc2ccccc2)n1,x,x,u,u,x,-100.0*
COc1ccc2sc(-c3ccccc3OC)c(-c3ccc(O)cc3)c2c1,u,u,x,x,2.33µM*,-33.9
CC(=O)c1cccc(NS(=O)(=O)c2ccc(N/C=C\C(=O)c3ccc(C)cc3)cc2)c1,u,u,-3.2%,u,u,-2.1
CCOc1cc(C(=O)N2CCc3c([nH]c4ccccc34)C2c2ccccc2)cc(OCC)c1OCC (stereo not drawn),x,x,u,x,x,-19.0
Cc1cc2c(C)cc(=O)[nH]c2cc1NC(=O)CCl,u,11.2µM*,x,-0.6%,8.28µM*,-24.9
COc1ccc(/C=C(/C(=O)Nc2ccccc2C(=O)N2CCCC2)c2ccccc2)cc1,6.57µM*,u,-17.2%,-7.2%,u,-18.0
O=C(Cn1c(=O)oc2cc(S(=O)(=O)N3CCCC3)ccc21)NCc1ccc(Cl)cc1,x,x,-15.5%[46.1 µM],u,x,-18.5
COc1ccc(CCNC(=O)c2cc3c(=O)n4cccc(C)c4nc3n2C)cc1,x,x,5.7%[46.1 µM],x,x,-30.3
CC(=NNC(=S)Nc1ccccc1)c1ccccn1,x,x,x,x,x,-98.4*
COc1ccc(CC(N)c2csc(NC(=O)Nc3ccc(OC)cc3)n2)cc1 (stereo not drawn),x,x,x,x,x,35.7
O=C(Nc1cccc(Cl)c1)OC1CN2CCC1CC2 (stereo not drawn),2.94µM*,u,x,x,1.85µM*,-21.7
Nc1ncnc(SCc2c(F)cccc2Cl)n1,-11.5%,5.2%,x,x,32.9%,-24.2
CCOC(=O)/C(C#N)=C(C)/C=C1\Sc2ccccc2N1CC,4.9%,u,19.6%,u,-9.7%,91.5
CCN1/C(=C\c2ccc3cc(C)ccc3[n+]2CC)Sc2cc(C)c(C)cc21,5.22µM*,2.82µM*,x,u,30.6%,-96.7*
COc1ccccc1C(=O)Nc1ccc(N2CCN(C(C)=O)CC2)cc1,-2.9%,22.1%,16.1%[46.1 µM],u,7.5%,u
COc1cccc(C(c2nnnn2Cc2ccccc2)N2CCN(C(=O)c3ccco3)CC2)c1OC (stereo not drawn),9.28µM*,-9.4%,4.7%,9.0%,u,-39.6
Cc1ccc2cc(C#N)c(N3CCCN(C(=S)NCCCN(C)C)CC3)nc2c1,10.4µM*,10µM*,u,7.08µM*,u,-5.1
Cc1c(C(=O)O)cc(C(C)(C)C)n1CCSCCO,54.4%,4.5%,u,-1.2%[46.1 µM],-0.8%,28.8
O=C1CCC[C@H]2[C@@H](Cc3ccccc3)[C@@H](NS(=O)(=O)c3ccc(Br)cc3)CC[C@]23CCCN13,x,x,x,x,x,-16.7
CC(=O)c1ccc(N2CCN(S(=O)(=O)c3cc(-c4onc(C)c4C)ccc3C)CC2)cc1,x,x,-5.5%[46.1 µM],x,x,-67.3*

# Source: PubChem BioAssay (National Center for Advancing Translational Sciences (NCATS))
